18 compounds from PubChem BioAssay (NCI) can be followed below.

The panel holds about 83,000 compounds, 20% with a hit somewhere; the sample as a whole holds those more often.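 Percent growth is the endpoint: 0 to 100 indicates growth inhibition (40 means 60% inhibition), 0 means no net growth, and negative values indicate cell death.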 Unmarked numbers belong to inactive results. Active and inactive are the calls of the source. How the source made its calls: active means growth percent below 10; inactive means the rest.

Common to all, as to test: NCI-60 one-dose screen, 48 h (100 = growth as untreated, 0 = no growth, -100 = all killed)
Common to all, as to details: 10 µM unless noted

Assay [1] relates to T-47D breast.
Assay [2] concerns BT-549 breast.
In assay [3] the test system is MDA-MB-435 melanoma.
In assay [4] the test system is SW-620 colon.
The subject of assay [5] is MCF7 breast.
Assay [6] deals with HCT-116 colon.
Assay [7] concerns HCC-2998 colon.

As for `O=C1c2c(c3c4cccnc4[nH]c3c3ccc4ccccc4c23)C(=O)N1CCN1CCOCC1`, the growth in assay [1] is 65.5%; in assay [2], 65.6%; in assay [3], 67.7%; in assay [4] it was 47.1%; in assay [5] it was 15.9%; in assay [6], 58.1%. The growth in assay [7] is 82%.

Consider `COc1ccc(-c2nc(SCC(C)C)nc(N/N=C\c3cccc([N+](=O)[O-])c3)c2C#N)cc1`, for which the growth in assay [1] is 64%; in assay [2], 64.1%; in assay [3], 67.3%; in assay [4] it was 56.9%; in assay [5], 61.6%; in assay [6], 30.1%. Further, the growth in assay [7] was 80.3%.

With `COc1cc2oc(-c3cccc(NC(=O)c4cc(NC(=O)[C@H](C)NC(=O)OC(C)(C)C)ccc4C)c3)cc(=O)c2c(OC)c1OC`, the growth is 28.2% in assay [1]; 84.9% in assay [2]; 90% in assay [3]; 92.9% in assay [4]; 67% in assay [5]; 58% in assay [6]. In addition, the growth in assay [7] was 78.6%.

As for `O=C1c2c(c3c4cccnc4[nH]c3c3ccc4ccccc4c23)C(=O)N1CCN1CCCCC1`, the growth was 46.4% in assay [1]; 84.4% in assay [2]; 69% in assay [3]; 41.3% in assay [4]; 14.5% in assay [5]; 36.9% in assay [6]. Further, the growth in assay [7] was 70%.

For the compound `C/C(=C(/C)C1CC1CCN(C(=O)c1ccc([N+](=O)[O-])cc1)S(=O)(=O)c1ccc(C)cc1)C1CCCCC1` (centres undefined), the growth in assay [1] is 77.3%; in assay [2], 136%; in assay [3] it was 99.4%; in assay [4], 96.7%; in assay [5], 86.9%; in assay [6], 89.9%. Moreover, in assay [7], the growth is 112%.

As for `C=CCn1c(SCC(=O)Nc2cccc(C(=O)/C=C/c3ccc(Br)cc3)c2)nc2ccccc2c1=O`, the growth in assay [1] is 76%; in assay [2], 45.8%; in assay [3], 86.9%; in assay [4], 76.3%; in assay [5] it was 26.6%; in assay [6], 8.62% (active). Also, the growth in assay [7] was 93.8%.

For the compound `COc1ccc(-c2ccc3c4c(cccc24)C(=O)N(N2C(=O)c4cccc5cccc(c45)C2=O)C3=O)cc1`, the growth was 98% in assay [1]; 106% in assay [2]; 98.8% in assay [3]; 96.2% in assay [4]; 15.6% in assay [5]; 96.8% in assay [6]. Further, the growth in assay [7] was 114%.

As to `CCN(CC)CCN1C(=O)c2c(c3c4cc(Br)ccc4[nH]c3c3ccc4ccccc4c23)C1=O`, the growth in assay [1] was -34.5% (active); in assay [2], 61.8%; in assay [3], -94.7% (active); in assay [4], -61.6% (active); in assay [5], -80% (active); in assay [6] it was -80.1% (active).

For the compound `Cc1ccc(-c2csc(N/N=C/c3nc4ccccc4n3C3CC3)n2)cc1`, the growth in assay [1] was -50.9% (active); in assay [2] it was 73.1%; in assay [3] it was 92.4%; in assay [4], -72% (active); in assay [5], 50.2%; in assay [6], 89.3%. For the same compound, the growth in assay [7] was 90%.

For the compound `COc1ccc([C@H]2[C@H](O)C(=O)N2c2cc(OC)c(OC)c(OC)c2)cc1`, the growth was 70.2% in assay [1]; -2.44% (active) in assay [2]; -12.9% (active) in assay [3]; 20.3% in assay [4]; 12.4% in assay [5]; 0.54% (active) in assay [6]. Also, the growth in assay [7] is 16.3%.

For `O=C(Nc1ccc(Cl)cc1)Nc1nc2ccc([N+](=O)[O-])cc2s1`, the growth was -25.9% (active) in assay [1]; -38% (active) in assay [2]; -27.7% (active) in assay [3]; 0.202% (active) in assay [4]; -15.4% (active) in assay [5]; -35.1% (active) in assay [6]. Also, in assay [7], the growth is -27.6% (active).

With `COc1ccc(-c2oc3cc(O)cc(O)c3c(=O)c2OC)cc1O`, the growth is 22.6% in assay [1]; 40.3% in assay [2]; -34.3% (active) in assay [3]; 29.6% in assay [4]; 25.8% in assay [5]; 12.4% in assay [6].

For `O=C1c2c(c3c4cc(Br)ccc4[nH]c3c3ccc4ccccc4c23)C(=O)N1CCN1CCCCC1`, the growth was 43.3% in assay [1]; 91% in assay [2]; -41.8% (active) in assay [3]; 10.5% in assay [4]; -35.6% (active) in assay [5]; -61.8% (active) in assay [6]. Moreover, the growth in assay [7] was 2.69% (active).

With `C#C[C@]1(O)CC[C@H]2[C@@H]3CC=C4c5sc(Nc6cccc(C)n6)nc5CC[C@]4(C)[C@H]3CC[C@@]21C`, the growth in assay [1] is 37.7%; in assay [2], 23.1%; in assay [3], -41.5% (active); in assay [4] it was -22.6% (active); in assay [5], -41.5% (active); in assay [6], 14.4%. The growth in assay [7] is 47.5%.

For `Clc1ccc(-c2csc(N/N=C/c3nc4ccccc4n3C3CC3)n2)cc1`, the growth in assay [1] is 111%; in assay [2], 103%; in assay [3] it was 98.9%; in assay [4], 107%; in assay [5], 94.2%; in assay [6], 96.3%. In addition, the growth in assay [7] was 105%.

With `COc1cc(/C=C/C(=O)c2ccc(NC(=O)COc3cccc4cccnc34)cc2)cc(OC)c1OC`, the growth in assay [1] was 90.2%; in assay [2], 81.7%; in assay [3], 88.3%; in assay [4], 69.8%; in assay [5], 20.6%; in assay [6], 23.9%. The growth in assay [7] is 112%.

Take `c1cncc(-c2cn3nc(-c4c[nH]c5ccccc45)sc3n2)c1`: the growth was 69.7% in assay [1]; 33.3% in assay [2]; -38% (active) in assay [3]; 28.6% in assay [4]; 34.7% in assay [5]; 28.8% in assay [6]. Also, the growth in assay [7] was 59.1%.

For the compound `NC(N)=NS(=O)(=O)c1ccc(N=NC2C(=O)NN(c3ccccc3)C2=O)cc1` (centres undefined), the growth in assay [1] is 95.8%; in assay [2], 107%; in assay [3], 101%; in assay [4], 100%; in assay [5] it was 93.2%; in assay [6], 97.3%. The growth in assay [7] is 103%.
